Source: PubChem BioAssay (NCI)
This is part of a sample that, as a whole, favours compounds with a hit. Of some 79,000 tested, about 15% had one in any assay. The source made the active and inactive calls. No stated cut-off is given here; in the data, active means growth inhibition above about 70%; inactive means the rest.

Tests used:
[1] = NCI Yeast Anticancer Drug Screen. Data for the rad50 strain (AID 155);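 further: 0% = growth of vehicle-only cultures of the same strain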; settings: S. cerevisiae rad50 strain growth inhibition, stronger effect = higher value
In short: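 Readout: growth inhibition relative to vehicle-treated cultures. Compound exposure was carried out in a genetically defined yeast strain deficient in DNA damage repair.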

[2] = NCI Yeast Anticancer Drug Screen. Data for the mec2-1 strain (AID 157); settings: S. cerevisiae mec2-1 strain, stronger effect = higher value
In short: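 Strain: mec2-1 (DNA repair/cell cycle alteration). Compound exposure, then growth measured; inhibition expressed relative to vehicle.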

[3] = NCI Yeast Anticancer Drug Screen. Data for the sgs1 mgt1 strain (AID 161);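 further: 0% = growth of cultures given vehicle only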; settings: S. cerevisiae sgs1 mgt1 strain, stronger effect = higher value
In short: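 Test agents were incubated with a DNA-repair-mutant yeast strain. Growth was then read and compared against vehicle-treated controls.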

[4] = NCI Yeast Anticancer Drug Screen. Data for the cln2 rad14 strain (AID 165);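 further: 0% = growth equal to vehicle treated cultures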; settings: S. cerevisiae cln2 rad14 strain, stronger effect = higher value
In short: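 Compounds are applied to the cln2 rad14 yeast strain, and growth is then compared with that of vehicle-treated cultures to give inhibition.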

[5] = NCI Yeast Anticancer Drug Screen. Data for the bub3 strain (AID 167); settings: S. cerevisiae bub3 mutant strain, stronger effect = higher value
In short: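 Readout: yeast growth inhibition, expressed relative to vehicle-only wells. The test organism is a mutant strain from a panel with lesions in DNA repair or checkpoint genes.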

[6] = NCI Yeast Anticancer Drug Screen. Data for the mlh1 rad18 strain (AID 175); settings: S. cerevisiae mlh1 rad18 strain growth inhibition, stronger effect = higher value
In short: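 Read-out is yeast growth inhibition, calculated against vehicle-only controls. The compound was applied to a strain engineered with DNA damage repair alterations.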

[7] = at 5.0 µM (retest, dose inferred, filed as 0.5)
[8] = at 50.0 µM (retest, dose inferred, filed as 5.0)

Measured: growth inhibition

CC(=O)OCC1OC(OC2C=C(O[Si](C)(C)C)C[C@H]3C(=O)C=CC(=O)[C@@H]23)C(OC(C)=O)C(OC(C)=O)C1OC(C)=O (some centres not stated)
inactive: [1]; [7] 6% | [1]; at 50.0 µM 58.6% | [2]; [7] 1% | [2]; at 50.0 µM 59.2% | [3]; [7] 2% | [3]; at 50.0 µM 31.4% | [4]; [7] 2% | [4]; at 50.0 µM 4.5% | [5]; [7] 3% | [5]; at 50.0 µM 15.1% | [6]; [7] 3% | [6]; at 50.0 µM 54.6%
active: [1]; [8] 96% | [2]; [8] 98% | [3]; [8] 98% | [4]; [8] 88% | [5]; [8] 93% | [6]; [8] 97%

CCn1c2ccc(N)cc2c2c(N)c(-n3cccc3)ccc21
active: [1]; at 50.0 µM 94.5% | [3]; [8] 71% | [3]; at 50.0 µM 97.5% | [5]; [8] 86% | [5]; at 50.0 µM 87.5% | [6]; at 50.0 µM 91.5%
inactive: [1]; [7] 1% | [1]; [8] 61% | [2]; [7] 3% | [2]; [8] 54% | [2]; at 50.0 µM 64.2% | [3]; [7] -7% | [4]; [7] -6% | [4]; [8] 50% | [4]; at 50.0 µM 61.9% | [5]; [7] -2% | [6]; [7] 4% | [6]; [8] 57%

Cc1cccc(Cc2ccc(Cl)cc2)c1O
active: [1]; [8] 99% | [1]; at 50.0 µM 99.3% | [2]; [8] 100% | [2]; at 50.0 µM 99.5% | [3]; [8] 99% | [3]; at 50.0 µM 99.5% | [4]; [8] 99% | [4]; at 50.0 µM 99.3% | [5]; [8] 99% | [5]; at 50.0 µM 99.2% | [6]; [8] 99% | [6]; at 50.0 µM 99%
inactive: [1]; [7] 4% | [2]; [7] -1% | [3]; [7] 5% | [4]; [7] -10% | [5]; [7] -6% | [6]; [7] -2%

CC(C)(O)[C@H](CCO)O[Si](c1ccccc1)(c1ccccc1)C(C)(C)C
active: [1]; [8] 97% | [1]; at 50.0 µM 98.3% | [2]; [8] 98% | [2]; at 50.0 µM 92% | [3]; [8] 97% | [3]; at 50.0 µM 98.2% | [4]; [8] 97% | [4]; at 50.0 µM 97.5% | [5]; [8] 98% | [5]; at 50.0 µM 98.5% | [6]; [8] 97% | [6]; at 50.0 µM 98.6%
inactive: [1]; [7] 26% | [2]; [7] 18% | [3]; [7] 13% | [4]; [7] 17% | [5]; [7] 4% | [6]; [7] 23%

CCCCCCCCN(CCCCCCCC)CC(O)c1cc(-c2ccc(Cl)cc2)nc2c(Cl)cccc12 (configuration not stated)
inactive: [1]; [7] 1% | [1]; [8] 5% | [1]; at 50.0 µM 19.1% | [2]; [7] -1% | [2]; [8] 1% | [2]; at 50.0 µM 25.2% | [3]; [7] -3% | [3]; [8] 20% | [3]; at 50.0 µM 35.6% | [4]; [7] -4% | [4]; [8] -13% | [4]; at 50.0 µM 45.4% | [5]; [7] 2% | [5]; [8] 12% | [5]; at 50.0 µM 6.6% | [6]; [7] 3% | [6]; [8] 4% | [6]; at 50.0 µM 33.5%

C=C(C)CCC(=C)C
inactive: [1]; [7] 22% | [1]; at 50.0 µM 48.7% | [2]; [7] 3% | [2]; [8] 47% | [2]; at 50.0 µM 14.1% | [3]; [7] 11% | [3]; [8] 63% | [3]; at 50.0 µM 42.4% | [4]; [7] -4% | [4]; [8] 26% | [4]; at 50.0 µM 29.8% | [5]; [7] -2% | [5]; [8] 2% | [5]; at 50.0 µM -35.2% | [6]; [7] 16% | [6]; [8] 64% | [6]; at 50.0 µM 42%
active: [1]; [8] 91%

CC(C)=CCC/C(C)=C/CCC1(C)C=Cc2c(c3ccccc3oc2=O)O1 (configuration not stated)
active: [6]; at 50.0 µM 76.5%
inactive: [1]; [7] 28% | [1]; [8] 3% | [1]; at 50.0 µM 20.1% | [2]; [7] 25% | [2]; [8] 15% | [2]; at 50.0 µM 15.2% | [3]; [7] 51% | [3]; [8] 36% | [3]; at 50.0 µM 57.6% | [4]; [7] 37% | [4]; [8] 25% | [4]; at 50.0 µM 52.3% | [5]; [7] 53% | [5]; [8] 28% | [5]; at 50.0 µM 23.1% | [6]; [7] 25% | [6]; [8] 16%

CN(c1ccc(Cl)cc1)S(=O)(=O)c1cccc([N+](=O)[O-])c1
inactive: [1]; [7] -6% | [1]; [8] 52% | [1]; at 50.0 µM 42.7% | [2]; [7] -13% | [2]; at 50.0 µM 42.8% | [3]; [7] -6% | [3]; [8] 62% | [4]; [7] 27% | [4]; [8] 48% | [4]; at 50.0 µM 48.4% | [5]; [7] -28% | [6]; [7] -11% | [6]; [8] 51% | [6]; at 50.0 µM 58.9%
active: [2]; [8] 71% | [3]; at 50.0 µM 70.8% | [5]; [8] 90% | [5]; at 50.0 µM 78%

CC(C)=CC(=O)OC(CCCc1ccccc1)c1ccc2c(c1)OCO2 (configuration not stated)
inactive: [1]; [7] 5% | [1]; [8] -5% | [1]; at 50.0 µM -4.6% | [2]; [7] 7% | [2]; [8] -16% | [2]; at 50.0 µM -13.2% | [3]; [7] -6% | [3]; [8] 9% | [3]; at 50.0 µM -4.75% | [4]; [7] 0% | [4]; [8] 3% | [4]; at 50.0 µM 0.35% | [5]; [7] 35% | [5]; [8] 33% | [5]; at 50.0 µM 50% | [6]; [7] 2% | [6]; [8] 14% | [6]; at 50.0 µM -8.25%
